A number with no mark means an inactive call. Calls follow the shape of the dose curve; as a rule, active = well fitted activation curve with a large enough effect in the repeat runs; inconclusive = weak or mixed curves; inactive = flat fitted curve, though single readings scatter.
target: KiSS-1 receptor (Homo sapiens) (UniProt Q969F8); assay: Human kisspeptin (KISS1R) small molecule agonists, calcium flux assay in KISS1R-HEK293 cells (AID 1920064); details: KISS1R-HEK293, calcium flux fluorescence, agonist; series mostly up to 76.8 µM; activation: at the top concentration
Text: National Center for Advancing Translational Sciences [NCATS]
Division of Preclinical Innovation [DPI]
U.S. Environmental Protection Agency [EPA]
National Institutes of Environmental Health Sciences [NIEHS]
National Toxicology Program [NTP]
U.S. Food and Drug Administration [FDA]
Kisspeptin and its receptor KISS1R play key roles in mammalian reproduction due to their involvement in the onset of puberty and control of the hypothalamic-pituitary-gonadal axis such as regulates GnRH release from the hypothalamus. The kisspeptin/KISS1R system also plays a direct role in peripheral organs (including the ovary, testis, uterus, and placenta) and is implicated in reproductive diseases such as miscarriage and polycystic ovary syndrome (PCOS). Abnormal KISS1R activity is associated with abnormal puberty, infertility, endometriosis, and hormone-dependent tumors. The KISS1 receptor (KISS1R, also called GPR54), a G-protein-coupled receptor (GPCR), acts (through phospholipase C) to increase intracellular inositol trisphosphate and then release intracellular calcium stores. Cell-based KISS1R-HEK293 assay is using HEK293 cells that have been genetically engineered to express the human KISS1R, which activity can be measured by calcium signaling. A compound/drug can activate (agonist) KISS1R that can be monitored by levels of intracellular calcium.
KISS1R-HEK293 cells developed by Codex Corp contain human KISS1R gene, which was stably integrated into HEK 293 cells. The compound activation can be detected by fluorescence intensity via calcium flux assay. This cell line has been used to screen the Tox21 10K compound library to identify agonists of KISS1R.
KISS1R-Hek293 cells were dispensed at 1500 cells/4uL/well in 1536-well black wall/clear bottom plates using a multidrop dispenser. After the assay plates were incubated at a 37 C/5% CO2 incubator for 18 hours, 4 microL of Calcium Dye Solution was added to each well. The plates were incubated at 37 C for 1 hour. And then 23 nL of compounds dissolved in DMSO, positive controls, or DMSO only was transferred to the assay plate by a pin tool station. The fluorescence intensity in the plates was measured using FDSS 7000EX kinetic plate reader with a filter set of Ex/Em=480/540 for 3 min at 1 sec intervals. Each test compound was measured at 15 concentrations and in triplicates.
% is scaled to controls: 0 for no effect and ±100 for the full control effect.

KiSS-1 receptor (Homo sapiens), sequence (Q969F8 whole entry, looked up): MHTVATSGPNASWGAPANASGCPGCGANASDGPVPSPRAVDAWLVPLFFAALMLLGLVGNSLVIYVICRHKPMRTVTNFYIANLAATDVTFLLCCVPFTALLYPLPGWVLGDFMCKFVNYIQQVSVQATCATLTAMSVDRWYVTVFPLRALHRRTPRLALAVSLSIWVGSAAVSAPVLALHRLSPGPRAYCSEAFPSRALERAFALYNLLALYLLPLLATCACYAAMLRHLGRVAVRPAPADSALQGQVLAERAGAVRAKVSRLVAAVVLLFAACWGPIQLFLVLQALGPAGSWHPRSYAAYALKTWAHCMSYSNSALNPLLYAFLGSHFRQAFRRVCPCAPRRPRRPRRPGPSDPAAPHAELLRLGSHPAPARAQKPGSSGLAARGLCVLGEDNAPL

| Structure (SMILES) | activation |
| --- | --- |
| O=C(CCCN1CCN(c2ccccn2)CC1)c1ccc(F)cc1 | -0.556% [at 35.3 µM] |
| O=S(O)(O)=S | -0.115% [at 6.97 µM] |
| CCCCCCCCCCCCCCCCCC#N | 0.968% |
| O=C(c1ccc(F)cc1)C1CCN(CCn2c(=O)[nH]c3ccccc3c2=O)CC1 | 2.08% [at 35.3 µM] |
| Nc1cccc(S(=O)(=O)O)c1 | -4.3% |
| CC(C)c1cc(C(C)C)cc(C(C)C)c1 | 0.101% |
| CC(=O)CC(C)C | 0.0244% |
| C[Si](NC1CCCCC1)(NC1CCCCC1)NC1CCCCC1 | -0.128% |
| CCN(CC)c1ccc(C(=C2C=CC(=[N+](CC)CC)C=C2)c2ccc(S(=O)(=O)O)cc2S(=O)(=O)[O-])cc1 | -1.5% |
| C/C(=C\C(C)CC(C)CC(C)C)C1CC(=O)OC1=O (stereo not given) | -5.29% |
| COc1ccc(/C(C)=C/C(=O)O)c(OC)c1 | -1.16% [at 35.3 µM] |
| CCCCCCCCCI | 2.28% |
| C=C(C)C(=O)OCC[N+](C)(C)C | 1.01% |
| CC(C)[N+](C)(C)CC(O)COc1cccc2ccccc12 (stereo not given) | -0.507% [at 35.3 µM] |
| CCCCCCCCCCCCCCCCCCO | -0.217% [at 35.3 µM] |
| C=C(C)CCCC(C)CCO (stereo not given) | 0.15% |
| Nc1nc2c(ncn2COC(CO)CO)c(=O)[nH]1 | 0.304% [at 35.3 µM] |
| CCOC(=O)OC(C)OC1=C(C(=O)Nc2ccccn2)N(C)S(=O)(=O)c2ccccc21 (stereo not given) | -0.704% [at 35.3 µM] |
| COC(=O)C1=C(C)NC(C)=C(C(=O)OC(C)(C)CN(C)CCC(c2ccccc2)c2ccccc2)C1c1cccc([N+](=O)[O-])c1 (stereo not given) | -0.274% [at 35.3 µM] |
| Cc1cc(C(C)(C)C)c(O)c(C)c1Cn1c(=O)n(Cc2c(C)cc(C(C)(C)C)c(O)c2C)c(=O)n(Cc2c(C)cc(C(C)(C)C)c(O)c2C)c1=O | 5.85% |

| Structure (SMILES) | activation |
| --- | --- |
| CCOC(=O)NNc1ccc(N(CC)CC(C)O)nn1 (stereo not given) | 0.368% [at 35.3 µM] |
| CC[N+](CC)(CCNC(=O)C(=O)NCC[N+](CC)(CC)Cc1ccccc1Cl)Cc1ccccc1Cl | -0.183% [at 35.3 µM] |
| C=CC(OCC)OCC | 4.89% |
| CCCCOc1cc(C(=O)OCCN(CC)CC)ccc1N | 0.453% [at 35.3 µM] |
| C[C@@H]1C[C@H]2[C@@H]3CCC4=CC(=O)C=C[C@]4(C)[C@@]3(F)[C@@H](O)C[C@]2(C)[C@@]1(O)C(=O)COP(=O)(O)O | 0.868% |
| CCN(CC)C(C)=O | 1.66% |
| O=CN1CCOCC1 | 0.464% |
| CCN1CC(CCN2CCOCC2)C(c2ccccc2)(c2ccccc2)C1=O (stereo not given) | 0.0032% [at 35.3 µM] |
| CC1=C(C)C(=O)C(C(CCCCCC(=O)O)c2ccccc2)=C(C)C1=O (stereo not given) | 1.78% [at 35.3 µM] |
| CNC(=O)c1ccccc1Sc1ccc2c(/C=C/c3ccccn3)n[nH]c2c1 | -1.33% [at 35.3 µM] |
| Nc1ccc(S(=O)(=O)Nc2ccccc2)cc1 | 0.723% [at 35.3 µM] |
| CC(C)(C#N)Nc1nc(Cl)nc(NC2CC2)n1 | -1.53% |
| O[C@@H](CNC[C@H](O)[C@H]1CCc2cc(F)ccc2O1)[C@@H]1CCc2cc(F)ccc2O1 | 15.6% [at 35.3 µM] |
| CCCCCOC(=O)CCC | 0.15% |
| CCOc1nc2cccc(C(=O)O)c2n1Cc1ccc(-c2ccccc2-c2nn[nH]n2)cc1 | 2.18% [at 35.3 µM] |
| CC(C)Oc1ccccc1O | -2.01% |
| Cc1cc(CC(=O)O)c(C)n1-c1ccc(Cl)cc1 | -0.693% [at 35.3 µM] |
| Nc1nc2c(ncn2COCCO)c(=O)[nH]1 | -0.107% [at 35.3 µM] |
| COc1ccc2nc(NC(=O)Nc3ccccc3)sc2c1 | 1.22% [at 35.3 µM] |
| Cc1cc(=O)oc2cc(O[C@@H]3SC[C@@H](O)[C@H](O)[C@H]3O)ccc12 | -0.888% [at 35.3 µM] |

Source: PubChem BioAssay (Tox21)
